{"source": "ChEMBL document CHEMBL1157539", "about": "“Thousands of chemical starting points for antimalarial lead identification” (Nature, 2010)", "type_in_all_cases": "functional", "key": {"Plasmodium falciparum [1]": {"system": "Plasmodium falciparum", "assay": "GSK_TCMDC: Inhibition of Plasmodium falciparum 3D7 in whole red blood cells, using parasite LDH activity as an index of growth. Test compounds present at 2uM"}, "Plasmodium falciparum [2]": {"system": "Plasmodium falciparum", "assay": "GSK_TCMDC: Inhibition of Plasmodium falciparum Dd2 in whole red blood cells, using parasite LDH activity as an index of growth. Test compounds present at 2uM"}, "HepG2": {"system": "HepG2", "assay": "GSK_TCMDC: Percent inhibition of human HepG2 cell line. Test compounds present at 10uM."}}, "data": [{"smiles": "CCC1(C)N=C(N)N=C(N)N1c1ccccc1.Cl", "note": "(centres undefined)", "values": [{"measurement": "Inhibition", "setting": "Plasmodium falciparum [1]", "result": 98, "unit": "%"}, {"measurement": "Inhibition", "setting": "Plasmodium falciparum [2]", "result": 0, "unit": "%"}, {"measurement": "Inhibition", "setting": "HepG2", "result": 6, "unit": "%"}]}, {"smiles": "CC(C)c1ccc(NC(=O)c2ccc(C(=O)NC3CCN(Cc4ccsc4)C3)cc2)cc1.O=C(O)C(F)(F)F", "note": "(centres undefined)", "values": [{"measurement": "Inhibition", "setting": "Plasmodium falciparum [1]", "result": 82, "unit": "%"}, {"measurement": "Inhibition", "setting": "Plasmodium falciparum [2]", "result": 28, "unit": "%"}, {"measurement": "Inhibition", "setting": "HepG2", "result": 17, "unit": "%"}]}, {"smiles": "COc1ccc2nccc([C@@H](O)CN3CCC(NCCOc4ccccc4[N+](=O)[O-])CC3)c2c1.O=C(O)C(=O)O", "values": [{"measurement": "Inhibition", "setting": "Plasmodium falciparum [1]", "result": 100, "unit": "%"}, {"measurement": "Inhibition", "setting": "Plasmodium falciparum [2]", "result": 98, "unit": "%"}, {"measurement": "Inhibition", "setting": "HepG2", "result": 4, "unit": "%"}]}, {"smiles": "COc1ccccc1C1CCN(CCN2CCC(NC(=O)c3ccc(-c4ccc(C#N)cc4)cc3)CC2)CC1", "values": [{"measurement": "Inhibition", "setting": "Plasmodium falciparum [1]", "result": 99, "unit": "%"}, {"measurement": "Inhibition", "setting": "Plasmodium falciparum [2]", "result": 42, "unit": "%"}, {"measurement": "Inhibition", "setting": "HepG2", "result": 31, "unit": "%"}]}, {"smiles": "O=C(O)C(F)(F)F.O=c1cc(NCCCNCc2cn(S(=O)(=O)c3ccccc3)c3ccccc23)[nH]c2ccccc12", "values": [{"measurement": "Inhibition", "setting": "Plasmodium falciparum [1]", "result": 91, "unit": "%"}, {"measurement": "Inhibition", "setting": "Plasmodium falciparum [2]", "result": 29, "unit": "%"}, {"measurement": "Inhibition", "setting": "HepG2", "result": 17, "unit": "%"}]}, {"smiles": "COc1ccc(CC(=O)Nc2ccc(Nc3nc(C)cc(N(C)C)n3)cc2)cc1", "values": [{"measurement": "Inhibition", "setting": "Plasmodium falciparum [1]", "result": 97, "unit": "%"}, {"measurement": "Inhibition", "setting": "Plasmodium falciparum [2]", "result": 31, "unit": "%"}, {"measurement": "Inhibition", "setting": "HepG2", "result": 17, "unit": "%"}]}, {"smiles": "CC(C)Cn1cc(C2CCN(CCN3CCC(CNC(=O)c4ccc(-c5ccc(C#N)cc5)cc4)CC3)CC2)c2ccccc21", "values": [{"measurement": "Inhibition", "setting": "Plasmodium falciparum [1]", "result": 100, "unit": "%"}, {"measurement": "Inhibition", "setting": "Plasmodium falciparum [2]", "result": 98, "unit": "%"}, {"measurement": "Inhibition", "setting": "HepG2", "result": 28, "unit": "%"}]}, {"smiles": "Cc1ccc(S(=O)(=O)n2nccc2-c2c(-c3ccc(Cl)cc3)noc2C)cc1", "values": [{"measurement": "Inhibition", "setting": "Plasmodium falciparum [1]", "result": 97, "unit": "%"}, {"measurement": "Inhibition", "setting": "Plasmodium falciparum [2]", "result": 97, "unit": "%"}, {"measurement": "Inhibition", "setting": "HepG2", "result": 0, "unit": "%"}]}, {"smiles": "Cc1ccc(Cn2c(N3CCC(C(=O)NCc4cccs4)CC3)nc3ccccc32)cc1", "values": [{"measurement": "Inhibition", "setting": "Plasmodium falciparum [1]", "result": 99, "unit": "%"}, {"measurement": "Inhibition", "setting": "Plasmodium falciparum [2]", "result": 71, "unit": "%"}, {"measurement": "Inhibition", "setting": "HepG2", "result": 0, "unit": "%"}]}, {"smiles": "C[C@@H]1CN(C(c2cccc(O)c2)c2cccc(C(=O)N(C)c3cccc(F)c3)c2)[C@@H](C)CN1C(c1cccc(O)c1)c1cccc(C(=O)N(C)c2cccc(F)c2)c1.Cl", "note": "(some centres undefined)", "values": [{"measurement": "Inhibition", "setting": "Plasmodium falciparum [1]", "result": 91, "unit": "%"}, {"measurement": "Inhibition", "setting": "Plasmodium falciparum [2]", "result": 85, "unit": "%"}, {"measurement": "Inhibition", "setting": "HepG2", "result": 0, "unit": "%"}]}, {"smiles": "O=C(O)C(F)(F)F.Oc1ccc(CCNc2nc(NCc3cccc(-c4cc(C(F)(F)F)ccc4Cl)c3)nc(N3CCNCC3)n2)cc1", "values": [{"measurement": "Inhibition", "setting": "Plasmodium falciparum [1]", "result": 90, "unit": "%"}, {"measurement": "Inhibition", "setting": "Plasmodium falciparum [2]", "result": 8, "unit": "%"}, {"measurement": "Inhibition", "setting": "HepG2", "result": 33, "unit": "%"}]}, {"smiles": "Cl.Oc1cccc(Nc2ccnc3cc(-c4cc5ccccc5o4)ccc23)c1", "values": [{"measurement": "Inhibition", "setting": "Plasmodium falciparum [1]", "result": 100, "unit": "%"}, {"measurement": "Inhibition", "setting": "Plasmodium falciparum [2]", "result": 71, "unit": "%"}, {"measurement": "Inhibition", "setting": "HepG2", "result": 9, "unit": "%"}]}, {"smiles": "COc1ccc(CN(C)CCCOc2ccc(NC(=O)c3cccc4c(=O)c5cccc(F)c5[nH]c34)cc2)cc1OC", "values": [{"measurement": "Inhibition", "setting": "Plasmodium falciparum [1]", "result": 100, "unit": "%"}, {"measurement": "Inhibition", "setting": "Plasmodium falciparum [2]", "result": 96, "unit": "%"}, {"measurement": "Inhibition", "setting": "HepG2", "result": 6, "unit": "%"}]}, {"smiles": "CCc1sc(N2CCN(C)CC2)nc1C(=O)Nc1ccc(F)cc1C(F)(F)F.O=C(O)C(F)(F)F", "values": [{"measurement": "Inhibition", "setting": "Plasmodium falciparum [1]", "result": 100, "unit": "%"}, {"measurement": "Inhibition", "setting": "Plasmodium falciparum [2]", "result": 98, "unit": "%"}, {"measurement": "Inhibition", "setting": "HepG2", "result": 0, "unit": "%"}]}, {"smiles": "O=C(/C=C/c1ccc(Cl)c(Cl)c1)NCCCCCN1CCCN(C(=O)Nc2cccc(Cl)c2)CC1", "values": [{"measurement": "Inhibition", "setting": "Plasmodium falciparum [1]", "result": 100, "unit": "%"}, {"measurement": "Inhibition", "setting": "Plasmodium falciparum [2]", "result": 2, "unit": "%"}, {"measurement": "Inhibition", "setting": "HepG2", "result": 11, "unit": "%"}]}, {"smiles": "CC(NCC(O)Cn1c2ccccc2c2ccccc21)c1ccccc1.O=C(O)c1ccccc1", "note": "(centres undefined)", "values": [{"measurement": "Inhibition", "setting": "Plasmodium falciparum [1]", "result": 96, "unit": "%"}, {"measurement": "Inhibition", "setting": "Plasmodium falciparum [2]", "result": 85, "unit": "%"}, {"measurement": "Inhibition", "setting": "HepG2", "result": 37, "unit": "%"}]}, {"smiles": "CC(CN1CCN(C)CC1)C(=O)Nc1cccc(-c2ccc(-c3nc4cc(C(F)(F)F)ccc4[nH]3)cc2)c1", "note": "(centres undefined)", "values": [{"measurement": "Inhibition", "setting": "Plasmodium falciparum [1]", "result": 100, "unit": "%"}, {"measurement": "Inhibition", "setting": "Plasmodium falciparum [2]", "result": 98, "unit": "%"}, {"measurement": "Inhibition", "setting": "HepG2", "result": 11, "unit": "%"}]}, {"smiles": "O=C(NC1CCN(c2ccnc3ccccc23)C1)c1ccc(OC(F)(F)F)cc1.O=C(O)C(F)(F)F", "note": "(centres undefined)", "values": [{"measurement": "Inhibition", "setting": "Plasmodium falciparum [1]", "result": 89, "unit": "%"}, {"measurement": "Inhibition", "setting": "Plasmodium falciparum [2]", "result": 68, "unit": "%"}, {"measurement": "Inhibition", "setting": "HepG2", "result": 35, "unit": "%"}]}, {"smiles": "CCCCCNc1ccnc2cc(Cl)ccc12", "values": [{"measurement": "Inhibition", "setting": "Plasmodium falciparum [1]", "result": 97, "unit": "%"}, {"measurement": "Inhibition", "setting": "Plasmodium falciparum [2]", "result": 99, "unit": "%"}, {"measurement": "Inhibition", "setting": "HepG2", "result": 12, "unit": "%"}]}, {"smiles": "COc1cc2nc(Nc3ccc(N4CCOCC4)cc3)nc(N)c2cc1OC.Cl", "values": [{"measurement": "Inhibition", "setting": "Plasmodium falciparum [1]", "result": 95, "unit": "%"}, {"measurement": "Inhibition", "setting": "Plasmodium falciparum [2]", "result": 10, "unit": "%"}, {"measurement": "Inhibition", "setting": "HepG2", "result": 8, "unit": "%"}]}, {"smiles": "COc1ccc(CC(=O)NC2CCN(c3ccnc4cc(Cl)ccc34)C2)cc1.O=C(O)C(F)(F)F", "note": "(centres undefined)", "values": [{"measurement": "Inhibition", "setting": "Plasmodium falciparum [1]", "result": 100, "unit": "%"}, {"measurement": "Inhibition", "setting": "Plasmodium falciparum [2]", "result": 88, "unit": "%"}, {"measurement": "Inhibition", "setting": "HepG2", "result": 0, "unit": "%"}]}, {"smiles": "COc1ccc(CCNc2nc(NCc3ccccc3)c3cc(OC)c(OC)cc3n2)cc1OC", "values": [{"measurement": "Inhibition", "setting": "Plasmodium falciparum [1]", "result": 100, "unit": "%"}, {"measurement": "Inhibition", "setting": "Plasmodium falciparum [2]", "result": 91, "unit": "%"}, {"measurement": "Inhibition", "setting": "HepG2", "result": 46, "unit": "%"}]}, {"smiles": "O=C(CSc1nc(-c2ccccc2Cl)ns1)Nc1cccc(F)c1", "values": [{"measurement": "Inhibition", "setting": "Plasmodium falciparum [1]", "result": 93, "unit": "%"}, {"measurement": "Inhibition", "setting": "Plasmodium falciparum [2]", "result": 81, "unit": "%"}, {"measurement": "Inhibition", "setting": "HepG2", "result": 0, "unit": "%"}]}, {"smiles": "Cn1cncc1C(=O)Nc1cccc(-c2ccc(-c3nc4cc(F)ccc4[nH]3)cc2)c1", "values": [{"measurement": "Inhibition", "setting": "Plasmodium falciparum [1]", "result": 100, "unit": "%"}, {"measurement": "Inhibition", "setting": "Plasmodium falciparum [2]", "result": 31, "unit": "%"}, {"measurement": "Inhibition", "setting": "HepG2", "result": 0, "unit": "%"}]}, {"smiles": "CC(C)CCCC(C)(C)NC[C@@H](O)[C@H](Cc1ccccc1)NC(=O)c1cc(NC(C)C)cc(N2CCCCS2(=O)=O)c1.O=CO", "values": [{"measurement": "Inhibition", "setting": "Plasmodium falciparum [1]", "result": 98, "unit": "%"}, {"measurement": "Inhibition", "setting": "Plasmodium falciparum [2]", "result": 98, "unit": "%"}, {"measurement": "Inhibition", "setting": "HepG2", "result": 2, "unit": "%"}]}, {"smiles": "Fc1ccc(NC(S)=NN=Cc2ccccn2)cc1", "values": [{"measurement": "Inhibition", "setting": "Plasmodium falciparum [1]", "result": 95, "unit": "%"}, {"measurement": "Inhibition", "setting": "Plasmodium falciparum [2]", "result": 67, "unit": "%"}, {"measurement": "Inhibition", "setting": "HepG2", "result": 56, "unit": "%"}]}, {"smiles": "COC(=O)c1ccc(-c2ccc(-c3cccnc3)cc2C)cc1", "values": [{"measurement": "Inhibition", "setting": "Plasmodium falciparum [1]", "result": 100, "unit": "%"}, {"measurement": "Inhibition", "setting": "Plasmodium falciparum [2]", "result": 98, "unit": "%"}, {"measurement": "Inhibition", "setting": "HepG2", "result": 81, "unit": "%"}]}, {"smiles": "COc1cc(C)nc2ccc(NC(=O)Nc3cccc4ccccc34)cc12", "values": [{"measurement": "Inhibition", "setting": "Plasmodium falciparum [1]", "result": 91, "unit": "%"}, {"measurement": "Inhibition", "setting": "Plasmodium falciparum [2]", "result": 48, "unit": "%"}, {"measurement": "Inhibition", "setting": "HepG2", "result": 27, "unit": "%"}]}]}
